DT40 TDP1 no CPT = qHTS for Inhibitors of human tyrosyl-DNA phosphodiesterase 1 (TDP1): qHTS in cells in absence of CPT; DT40 Tdp1-/- hTDP1 cells, no CPT, ATP luminescence, 48 h; Potency, µM (top dose mostly 46.2 µM), for the others: top-dose activity change, negative = growth inhibition, most hits filed as inhibitors; hit rate 15% among 420,000; note: % is set by controls: 0 for no effect and ±100 for the full control effect; nearly all actives have a fitted effect of over 55% in size
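Growth kinetics read by CellTiter-Glo luminescence after ≥48 hr at 37 °C. Cells: DT40 Tdp1-/- stably carrying human TDP1, 400 per well, compound exposure in the absence of CPT (DMSO vehicle).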
HT1080 IDH1KD tx = HT-1080 IDH1 knockdown cell toxicity (counter line); Potency, µM (highest dose often 46.1 µM), for the others: at the top dose activity, negative = toxicity, most hits filed as cytotoxic; HT-1080 IDH1 knockdown viability, ATP luminescence, 48 h; hit rate 2% among 360,000;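 note: 0% = DMSO wells and -100% = cell-free medium wells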
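HT-1080-IDH1KD cells (IDH1 knocked down), 750/well in RPMI with 5% FBS, treated with compound 48 h at 37 degrees C. Viability by CellTiter-Glo luminescence, normalised to DMSO and no-cell wells; concentration-response curves classed.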
TGFb inhibitor = inhibitors of TGF-b signaling | HepG2 CAGA-GFP TGF-b/SMAD3 reporter, GFP fluorescence, 18 h; TGF-beta stimulated, 500 pg/mL final | Potency, µM (series often up to 46.1 µM), for inactives: at the top dose activity, negative = inhibition, usual class: inhibitors | hit rate 1.2% among 410,000; note: % is set by controls: 0 for no effect and ±100 for the full control effect; nearly all actives have a fitted effect of over 65% in size
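First, reporter cells (HEPG2 CAGA-GFP) rested 2 h at 37 degrees C. Next, compounds were pinned in and TGF-beta added to 500 pg/mL final. After 18 h, GFP was imaged per cell and summed per well.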
HT1080NT lethal = kills 2HG-producing HT-1080-NT fibrosarcoma cells | HT-1080-NT fibrosarcoma viability, CellTiter-Glo ATP luminescence, 48 h | hit rate 1.6% among 360,000 | Potency, µM (series often up to 46.1 µM), for the others: top-dose activity, negative = less viability, most hits filed as cytotoxic | AID 686970;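 note: NT is the 2HG producing partner of a matched IDH1 knockdown line; 0% = DMSO-treated cells and -100% = media-only wells without cells; nearly all actives have a fitted effect of over 55% in size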
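Luminescent CellTiter-Glo readout after 48 hours of compound exposure at 37 degrees C defined viability of HT-1080-NT cells. Activity was normalized to DMSO wells and cell-free media wells; concentration-response curves were fitted and assigned curve classes.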
HepG2 viability = counter-screen for TGF-b inhibitors: cytotoxicity in HepG2 cells; Potency, µM (doses to about 46.1 µM), without a hit: at the top dose activity change, negative = cytotoxicity, hits mostly cytotoxic; hit rate 0.76% among 410,000; AID 588856; HepG2 CAGA-GFP viability, ATP luminescence, 18 h
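CellTiter-Glo luminescence gave cytotoxicity after 18 hours at 37 degrees C. The cells were HepG2 CAGA-GFP in 1% FBS DMEM, stimulated with 500 pg/mL TGF-beta after compound addition. %Activity was normalised to no-cell wells (complete cell-killing) and DMSO (no toxicity), and curves were fitted and classified.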
TDP1 cell CPT = growth inhibition of DT40 Tdp1-/-;hTDP1 cells with camptothecin (screen for TDP1 inhibitors); Potency, µM (series often up to 46.2 µM), inactives show at the highest dose activity change, negative = growth inhibition, usual class: inhibitors; AID 686979; chicken DT40 Tdp1-/-;hTDP1 cells + 20 nM CPT, ATP luminescence, 48 h; hit rate 12% among 420,000; note: % is set by controls: 0 for no effect and ±100 for the full control effect; nearly all actives have a fitted effect of over 55% in size
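Chicken DT40 Tdp1-/- cells stably complemented with human TDP1 were seeded at 400 cells/well in medium containing 20 nM camptothecin, exposed to pin-transferred compounds, and grown at 37 °C for at least 48 hr. Viability was read as ATP luminescence.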
* marks the source's active call; other numbers are inactive results; ? = inconclusive; · = not tested or not shown; [ ] = dose if it differs, or a comment. This is a sample that favours compounds with a hit; in the whole collection about 17% have one here. Calls come from the whole dose curve; as a rule, active = well fitted curve in the direction sought with a large enough effect; inconclusive = small, poorly fitted or top-dose-only effect, or another doubt; inactive = no such curve, though single readings can be large; an effect the other way counts as inactive or inconclusive. Potency is the fitted concentration of half-maximal effect.

SMILES	DT40 TDP1 no CPT	HT1080 IDH1KD tx	TGFb inhibitor	HT1080NT lethal	HepG2 viability	TDP1 cell CPT
CC(=O)Nc1ccc(S(=O)(=O)Nc2cccc(S(=O)(=O)N(C)c3ccccc3)c2)cc1	?	-11.6%	-2.1%	-4.1%	-14.6%	?
COc1cccc(CNC(=O)c2ccc3c(c2)c(C)c(C)n3Cc2ccccc2)c1OC	23.1µM*	·	0.0%	·	-43.7%	20.6µM*
CC(=O)Nc1cccc(-c2ccnc3c2CC(C)(C(=O)NCC2CC2)O3)c1 (stereo not drawn)	2.91µM*	·	-0.4%	·	-19.0%	4.11µM*
COc1ccc(OC)c(NC2=C(c3ccccc3)C(=O)c3ccccc32)c1	1.03µM*	·	-35.5%	·	-19.8%	1.46µM*
COc1ccc(C(=O)C2CCCN(Cc3cnc(N4CCOCC4)s3)C2)cc1F (stereo not drawn)	-20.0%	-14.6%	-39.3%	-26.4%	-14.9%	2.7%
CCN(CC(=O)Nc1ccc(OC)cc1)C(=O)Cc1ccsc1	2.2%	5.4%	3.2%	0.0%	4.8%	18.8%
CSc1nsc(SCC(=O)N2CCCc3ccccc32)n1	29.1µM*	-6.6%	-19.1%	2.8%	-59.9%	?
CC(C)(O)c1[nH]c2cc(C(F)(F)F)ccc2c1C(C)(C)O	-29.8%	-0.9%	-17.9%	0.6%	-4.3%	?
O=C(Nc1ccc2c(c1)OCO2)c1cc(C2CCCN(C(=O)CCc3ccccc3)C2)on1 (stereo not drawn)	?	?	28.3%	-29.4%	-3.4%	20.6µM*
Fc1ccc(Nc2nc(SCc3ccc(Cl)cc3)nc3ccccc23)cc1	-101.7%	·	?	·	-87.3%	?
CC1(C)C(=O)NC2=C1C(=O)C(=O)c1ccccc12	0.944µM*	·	·	·	·	1.33µM*
COC(=O)c1cc2oc3ccccc3c2n1CC(=O)Nc1ccc(C)cc1C	-2.7%	·	0.0%	·	-9.7%	?
CN=c1scc(-c2ccc([N+](=O)[O-])cc2)n1/N=C/c1ccco1	-10.5%	?	-17.1%	17.2%	5.4%	11.3%
Cc1ccc2cc(CN(CCN(C)C)C(=O)Nc3ccc(Cl)cc3)c(=O)[nH]c2c1	16.4µM*	-2.4%	4.0%	?	-5.8%	?
COc1ccc(C)cc1NS(=O)(=O)c1ccc(-c2cnc(C3CC3)o2)cc1	0.0651µM*	0.0073µM*	3.55µM*	?	-2.1%	0.0651µM*
COc1ccc(CCn2nnc3ccccc3c2=O)cc1OC	?	19.4%	1.4%	15.9%	0.9%	-23.9%
O=C1NC[C@H](Cc2ccc(O)cc2)N(C[C@@H]2CCCN2C[C@H](Cc2ccccc2)N2C[C@H](Cc3ccc(O)cc3)N(CCc3ccccc3)C(=O)C2=O)C1=O	18.4µM*	-16.2%	·	-17.1%	·	?
O=C(Nc1nccs1)[C@@H]1CC=C[C@@H]2CCN(Cc3ccccc3)C(=O)[C@@H]21	?	5.6%	?	-4.3%	22.4%	?
COc1ccc2c(CC(=O)N(C)CC3COc4ccccc4O3)coc2c1 (stereo not drawn)	2.4%	0.3%	-51.1%	-14.9%	-13.2%	?
O=C1C[C@H]2C=CCc3cccc(c32)CN1Cc1ccc(F)cc1	12.6µM*	·	?	·	-28.5%	?
Cc1ccc(S(=O)(=O)N(C)CCN(C)c2nc(-c3cccs3)nc3ccccc23)cc1	20µM*	22.5%	·	12.1%	·	?
COC(=O)c1c(NC(=O)/C(C#N)=C/c2ccccc2)sc2c1CCC2	2.0%	·	-15.0%	·	-6.2%	7.7%
CC(=O)c1ccc(Nc2cc(C)nc3ccc(C)cc23)cc1	?	?	-12.6%	20.6µM*	-45.4%	?
O=C(Nc1ccccc1)c1cc(C2CCCCN2C(=O)CCCc2ccccc2)on1 (stereo not drawn)	?	9.3%	16.5%	16.0%	-8.9%	?
COc1cc(NC(=O)Nc2ccccc2)c(OC)cc1NC(=O)CN1CCCCC1	?	?	?	?	-33.4%	?
SMILES	DT40 TDP1 no CPT	HT1080 IDH1KD tx	TGFb inhibitor	HT1080NT lethal	HepG2 viability	TDP1 cell CPT
Cc1cc(Cn2nc(C(=O)NCc3cccc(C(F)(F)F)c3)cc2-c2ccccc2)on1	?	-1.1%	-11.2%	-1.2%	-11.1%	?
NC(=O)c1ccc[n+]([C@H]2O[C@@H](COP(=O)([O-])OP(=O)(O)OC[C@H]3O[C@@H](n4cnc5c(N)ncnc54)[C@H](O)[C@@H]3O)[C@H](O)[C@@H]2O)c1	?	?	16.4%	?	23.0%	?
NNC(=O)c1[nH]c2ccc(Cl)cc2c1-c1ccccc1	20.6µM*	?	?	?	-19.4%	?
O=C(COc1ccc(Cl)cc1)NNC(=O)c1ccccn1	?	?	-18.2%	-9.5%	-28.5%	?
CCOC(=O)c1c(Nc2ccc(F)cc2)nnc(-c2ccccc2)c1-c1ccccc1	18.4µM*	·	?	·	-17.8%	23.1µM*
COc1cccc(Cn2cnc(-c3ccccc3OC)c2-c2cccnc2)c1	?	-6.8%	·	?	·	?
IC(I)I	?	·	·	·	·	9.7%
O=C(c1cc2n(n1)C(C(F)(F)F)CC(c1ccco1)N2)N1CCc2ccccc2C1 (stereo not drawn)	18.4µM*	?	?	-19.1%	-0.8%	?
COc1ccccc1CNC(=O)CCC1N=C2c3ccccc3N=C(SCc3ccc(Cl)cc3)N2C1=O (stereo not drawn)	?	·	-25.2%	·	-19.5%	?
Cc1ccc(Cc2c(C)c(C#N)c3[nH]c4ccccc4n3c2=O)cc1	23.1µM*	-20.1%	?	-16.5%	-24.9%	?
Cc1c(NC(=O)C(C)Oc2ccc(Br)cc2Cl)c(=O)n(-c2ccccc2)n1C (stereo not drawn)	-11.0%	0.2%	0.0%	4.8%	-19.2%	-23.8%
Cc1ccc(Cn2c(=O)n(CCc3ccccc3)c(=O)c3sc4ccccc4c32)cc1	11.1%	·	-16.3%	·	-9.1%	3.7%

Compound activity: PubChem BioAssay, National Center for Advancing Translational Sciences (NCATS)
